An excerpt weighted towards active compounds, which were near 9% of everything screened.
PLK1 PBD block: qHTS for Inhibitors of PLK1-PDB (polo-like kinase 1 - polo-box domain): Primary Screen; Serine/threonine-protein kinase PLK1 (Homo sapiens), P53350; Plk1 PBD binding of FITC phosphopeptide, fluorescence polarization; Potency, µM, most hits filed as inhibitors; 360,000 compounds, 2.8% hits; AID 720504, 2013; also: series mostly up to about 57 µM; nearly all actives have a fitted effect of over 65% in size
Target sequence (P53350 whole entry, looked up, the tested form may be a part): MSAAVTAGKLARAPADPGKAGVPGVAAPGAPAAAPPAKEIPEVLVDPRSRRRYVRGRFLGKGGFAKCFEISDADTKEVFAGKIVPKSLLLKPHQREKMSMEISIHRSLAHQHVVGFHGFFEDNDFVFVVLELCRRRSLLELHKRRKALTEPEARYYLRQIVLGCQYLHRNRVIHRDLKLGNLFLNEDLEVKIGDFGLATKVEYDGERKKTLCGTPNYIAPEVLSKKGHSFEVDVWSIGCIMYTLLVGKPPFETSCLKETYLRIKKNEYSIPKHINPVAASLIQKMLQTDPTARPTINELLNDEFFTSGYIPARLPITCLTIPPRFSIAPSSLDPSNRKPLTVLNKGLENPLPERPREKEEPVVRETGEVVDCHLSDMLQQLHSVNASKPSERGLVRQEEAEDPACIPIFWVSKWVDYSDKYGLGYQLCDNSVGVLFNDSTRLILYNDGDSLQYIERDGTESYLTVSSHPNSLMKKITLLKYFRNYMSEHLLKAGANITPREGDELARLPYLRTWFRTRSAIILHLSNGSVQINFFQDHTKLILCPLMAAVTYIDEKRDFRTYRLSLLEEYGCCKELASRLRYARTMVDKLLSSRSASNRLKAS
BAZ2B inh: qHTS Assay for Inhibitors of BAZ2B; Bromodomain adjacent to zinc finger domain protein 2B (Homo sapiens), Q9UIF8; AlphaScreen BAZ2B-H3K14Ac peptide displacement; Potency, µM (doses to about 114 µM), actives largely listed as inhibitors; 360,000 compounds, 4.4% hits; also: nearly all actives have a fitted effect of over 60% in size
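Protein-peptide AlphaScreen: BAZ2B 50 nM, b-H3K14Ac 50 nM, 1x PBS pH 7.4 + 0.01% Tween-20. Preincubation 30 min RT; cpd 30 min RT (top 110 uM); beads 20 min RT, light-protected.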
12-LOX inh: Primary qHTS assay for inhibitors of human arachidonate 12S-lipoxygenase (ALOX12): Round 2; Polyunsaturated fatty acid lipoxygenase ALOX12 (Homo sapiens), P18054; purified 12hLO, xylenol orange hydroperoxide absorbance; Potency, µM (doses to about 108 µM), hits mostly inhibitors; 580,000 compounds, 1.1% hits; AID 1671190, 2021
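Hydroperoxide product was detected by ferrous iron/xylenol orange as the 573 to 405 nm absorbance ratio. Arachidonic acid at 40 uM (final) was turned over for 30 min at room temperature by 150 nM human 12hLO, pH 7.0 Hepes buffer, after 15 min compound preincubation.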
G9a block: qHTS Assay for Inhibitors of Histone Lysine Methyltransferase G9a | Histone-lysine N-methyltransferase EHMT2 (Homo sapiens), Q96KQ7 | G9a H3K9 monomethylation, AlphaScreen, 2 h | Potency, µM (top dose mostly 102 µM), usual class: inhibitors | 350,000 compounds, 8.8% hits | AID 504332, 2011; also: nearly all actives have a fitted effect of over 75% in size
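Readings reflect AlphaScreen signal from monomethyl-H3K9 antibody detection. HMT at 20 nM; substrate b-H3K9 500 nM; cofactor SAM 20 uM; 2 h RT reaction; compounds tested as titrations in qHTS with 15 min preincubation.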
JMJD2A Tudor inh: qHTS Assay for Inhibitors of JMJD2A-Tudor Domain | Lysine-specific demethylase 4A (Homo sapiens), O75164 | AID 504339, 2011 | 390,000 compounds, 4.4% hits | AlphaScreen JMJD2A-Tudor / H3K4me3 peptide binding | Potency, µM (series often up to 114 µM), actives largely listed as inhibitors; also: nearly all actives have a fitted effect of over 50% in size
HP1b chromo inh: HTS for Inhibitors of HP1-beta Chromodomain Interactions with Methylated Histone Tails; Chromobox protein homolog 1 (Homo sapiens), P83916; AlphaScreen HP1-beta / biotin-H3K9me3 peptide binding; Potency, µM (highest dose often 114 µM), usual class: inhibitors; 390,000 compounds, 0.56% hits; also: nearly all actives have a fitted effect of over 70% in size
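AlphaScreen: HP1-beta (50 nM) preformed 30 min with biotin-H3(1-18)K9me3 peptide (50 nM) in PBS pH 7.4, 0.01% Tween-20. Compound added for 30 min at RT, then streptavidin donor/nickel chelate acceptor beads (10 ug/mL) for 30 min.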
Numbers stand for hits; - = inactive; ? = inconclusive; . = no result shown; [ ] = another dose, or the depositor's remark. Calls follow the shape of the dose curve; as a rule, active = well fitted curve in the direction sought with a large enough effect; inconclusive = small, poorly fitted or top-dose-only effect, or another doubt; inactive = no such curve, though single readings can be large; an effect the other way counts as inactive or inconclusive.

SMILES | PLK1 PBD block | BAZ2B inh | 12-LOX inh | G9a block | JMJD2A Tudor inh | HP1b chromo inh
CC1CCCC(N2CCN(C(=O)c3cccc(F)c3)CC2)C1 (configuration not stated) | - | 50.1µM | ? | ? | 4.47µM | ?
O=C(NCc1ccccc1Cl)c1cccc(C(F)(F)F)c1 | - | - | - | 44.7µM | - | -
CCc1c(C)nc2ncnn2c1NCc1cccs1 | - | - | - | - | - | -
C1=C(c2ccccc2)Nc2nc3ccccc3n2C1c1ccccc1 (configuration not stated) | . | . | - | . | . | .
CCOC(=O)c1c(/N=C/c2ccc(O)cc2O)sc2c1CCC2 | . | ? | . | - | . | .
CCOC(=O)c1c(NC(N)=O)sc(C)c1C | - | - | - | - | - | -
O=C(c1cc2c(s1)CCC2)N1CCN(S(=O)(=O)c2ccccc2)CC1 | . | . | - | . | . | .
Nc1nnc(SCC(=O)OCC(=O)c2ccccc2Br)s1 | - | - | - | 39.8µM | - | -
N#CC1=C(N)NC(SCC(=O)c2ccc(Br)cc2)=C(C#N)C12CCCCC2 | - | ? | - | 40µM | ? | ?
CCCn1nc(NC(=O)C2CCCO2)c2cc3cccc(C)c3nc21 (configuration not stated) | - | - | - | - | - | -
O=C(CCN1N=C(c2ccccc2)CCC1=O)NCCCN1CCOCC1 | - | - | - | 50µM | - | -
COc1ccc(S(=O)(=O)N(C)CC(=O)NCC2CCCO2)cc1Cl (configuration not stated) | . | . | - | . | . | .
CCN(Cc1ccccc1)S(=O)(=O)c1ccc(C(=O)N(CCCN(C)C)c2nc3c(F)cccc3s2)cc1 | - | ? | ? | ? | ? | -
Cc1sc(NC(=O)C2C3CCC(C3)C2C(=O)O)c(C(N)=O)c1-c1ccc(C(C)(C)C)cc1 (configuration not stated) | ? | - | - | ? | - | -
CC1=NN(c2nc(C)cc(C)n2)C(=O)C1CCC(C)C (configuration not stated) | - | - | - | - | ? | -
O=c1[nH]c(-c2ccccc2)nc(CN2CCCCC2)c1O | - | . | - | . | ? | ?
O=C(Cc1ccc(Cl)cc1)Nc1nnc2n1CCS2 | . | 56µM | - | ? | ? | -
CCCCCn1c2c(c(=N)c3ccccc31)CCC2 | - | - | ? | 50.1µM | ? | -
O=C(/C=C/c1cccc(Oc2ccc(Cl)cc2)c1)c1ccccc1 | . | . | - | . | . | .
S=c1[nH]nc(C2CCCCC2)n1/N=C/c1cccc(Br)c1 | - | - | - | 79.4µM | - | -
CC(C)CC(=O)Nc1ccc(C(=O)COc2ccc(-c3nnco3)cc2)cc1 | ? | - | - | - | 79µM | -
CCOc1ccc(CCNC(=O)C2CC(C)=CCC2C(=O)O)cc1OCC (configuration not stated) | ? | 50µM | - | 22µM | 25µM | ?
C[N+]1(CCCCC[N+]2(C)CCCC2)CCCC1 | . | . | . | - | . | .
C1CCC(n2nnnc2CN2CCCC2)CC1 | - | - | - | - | - | -
O=C1CCC(C(=O)OCc2ccccc2)N1 (configuration not stated) | - | - | - | 6.3µM | - | -
Cc1ccccc1/C=N/n1c(COc2ccccc2)n[nH]c1=S | ? | - | - | 2µM | - | -

High-throughput results as filed in PubChem.
